# PubChem BioAssay (NCI)
# This is part of a sample that, as a whole, favours compounds with a hit. Of some 79,000 tested, about 15% had one in any assay. The source made the active and inactive calls. Cut-off read from the data, not from the text of the source: active = growth inhibition above about 70%; inactive = the rest.
# Assay: NCI Yeast Anticancer Drug Screen. Data for the sgs1 mgt1 strain (AID 161);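 note: 0% = growth of cultures given vehicle only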
# Details: S. cerevisiae sgs1 mgt1 strain, at 50.0 µM (retest, dose inferred, filed as 5.0), stronger effect = higher value
# Outline: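 Mutant yeast exposed to compound; growth scored against vehicle-only wells.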
row,Structure (SMILES),growth inhibition
1,Cc1ccccc1Sc1ccccc1[N+](=O)[O-],27% (inactive)
2,Nc1nc(-c2ccc3c(c2)Sc2ccccc2O3)cs1,99% (active)
3,CC(C)(C)C1CCC2c3c([nH]c4ccccc34)C3C(=O)N(c4ccc(C(=O)O)cc4)C(=O)C3C2C1 (stereo not given),99% (active)
4,CCC[CH2][Sn]([CH2]CCC)([O]N(C)C(=O)c1ccc(Br)cc1)[O]N(C)C(=O)c1ccc(Br)cc1,95% (active)
5,COC(=O)c1ccc([N+](=O)[O-])o1,26% (inactive)
6,O=C(OC1=C(Br)C(=O)c2ccccc2C1=O)c1ccccc1,98% (active)
7,O=C(O)C/C(=C\c1ccco1)C(=O)O,-2% (inactive)
8,N#C/C(=C/c1ccc([N+](=O)[O-])o1)c1ccccc1,-1% (inactive)
9,CCN(CC)CCOc1ccc(C=C2c3ccccc3-c3ccccc32)cc1,99% (active)
10,Nc1ncnc(N2CCOCC2)c1N,0% (inactive)
11,Cc1cc(Cl)ccc1N1C(=O)C(=O)C(c2nc3ccccc3o2)C(=O)C1=O,98% (active)
12,Cc1nc2c(Cl)nc(Cl)nc2s1,97% (active)
13,CC1=NOC(=O)/C1=C/c1ccc(Cl)c(Cl)c1,31% (inactive)
14,CN(CCC(=O)/C(=C\c1ccc(Cl)cc1)c1ccccc1)Cc1ccccc1,99% (active)
15,C(=N\N=C\c1ccc2c(c1)OCO2)/c1ccc2c(c1)OCO2,6% (inactive)
16,Clc1ccc(CSc2ncnc3c2ncn3C2CCCCO2)cc1 (stereo not given),92% (active)
17,CC(=O)OC/C=C/CCCOC(C)=O,5% (inactive)
18,CCCCCCCCCCOC(=O)c1cccnc1,74% (active)
19,Cc1ccc2c(c1)C1(SCC(=O)N1c1ccc(Cl)cc1)C(=O)N2 (stereo not given),62% (inactive)
20,Oc1ccc(C2CCc3ccccc32)cc1 (stereo not given),98% (active)

row,Structure (SMILES),growth inhibition
1,[O-][N+]1=C2CCC/C(=N/O)C2(O)C2CCCCC21N1CCOCC1 (stereo not given),21% (inactive)
2,CCCCN(c1ccccc1)c1ncnc2c1ncn2C,86% (active)
3,Cc1cc(C)nc(/C=C/c2ccccc2)c1,22% (inactive)
4,CCCCN(C)N=Nc1c(C(N)=O)n[nH]c1C(C)C,52% (inactive)
5,O=C1C(Cl)=C(Cl)C(=O)C2=C1CC(Cl)C(Cl)C2 (stereo not given),97% (active)
6,O=C1Oc2ccccc2C(=O)/C1=C/N1C(=O)/C(=C/c2ccc3c(c2)OCO3)SC1=S,66% (inactive)
7,O=C(/C=C/c1ccc(O)cc1)c1cc(Cl)ccc1O,97% (active)
8,CCCC(C(=O)OCCNC1CCCCC1)c1ccccc1 (stereo not given),37% (inactive)
9,c1ccc2cc3c(cc2c1)Nc1c2ccccc2nc2cccc-3c12,72% (active)
10,CCCC1CCCC1(CC(=O)c1ccccc1)C(=O)O (stereo not given),47% (inactive)
11,COc1ccc(CCN2C(=O)C(=O)N(C3CCCCC3)C2=O)cc1OC,-3% (inactive)
12,COC(C(=O)O)c1ccccc1 (stereo not given),-2% (inactive)
13,CCCCCCCCC(=O)NCCCNCCCNC(=O)CCCCCCCC,-4% (inactive)
14,C[Si](C)(CCC(=O)O)O[Si](C)(C)CCC(=O)O,91% (active)
15,Cc1c2cc[n+](C)cc2c(C)c2c1[nH]c1ccc(Cl)cc12,99% (active)
16,O=[N+]([O-])c1ccc(C2=Nn3c(nnc3-c3ccc(Cl)cc3)SC2)o1,73% (active)
17,CCCCCCCCCCN(CCCCCCCCCC)CC(O)c1cc(-c2ccccc2)nc2ccccc12 (stereo not given),93% (active)
18,O=C(c1ccccc1)C(c1ccccc1)C1(O)C(=O)Nc2c(Cl)cc(Cl)cc21 (stereo not given),-18% (inactive)
19,COC(=S)S,0% (inactive)
20,CC/C(=C(\CC)c1ccc(O)c(CN(CC)CC)c1)c1ccc(OC)cc1,92% (active)
